Results filed as inconclusive are left out. A number with no mark means an inactive call. Calls come from the whole dose curve; as a rule, active = well fitted inhibition curve with a large enough effect; inconclusive = small, poorly fitted or top-dose-only effect; inactive = flat fitted curve, though single readings scatter.
target: Calcium and integrin-binding protein 1 (Homo sapiens) (UniProt Q99828); test: Primary qHTS for Identification of Calcium Integrin Binding Protein 1 (CIB1) Competitor (AID 1508620); conditions: CIB1-GST / FITC-alphaIIb peptide fluorescence polarization; series mostly up to 114 µM; activity change, negative = inhibition: at the top concentration;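 note: GST tagged CIB1 binding a fluorescein labelled alphaIIb integrin peptide tracer; top concentration of the series differs between compounds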
Procedure, shortened: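 CIB1-GST (1 uM final) and compound incubated 15 min at room temperature before adding FITC-alphaIIb peptide tracer (100 nM final). Competition for binding read by fluorescence polarization (ex 480, em 540) after another 15 min at room temperature.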
% is set by controls: 0 for no effect and ±100 for the full control effect.

Chain of Calcium and integrin-binding protein 1 (Homo sapiens) (Q99828 whole entry, looked up): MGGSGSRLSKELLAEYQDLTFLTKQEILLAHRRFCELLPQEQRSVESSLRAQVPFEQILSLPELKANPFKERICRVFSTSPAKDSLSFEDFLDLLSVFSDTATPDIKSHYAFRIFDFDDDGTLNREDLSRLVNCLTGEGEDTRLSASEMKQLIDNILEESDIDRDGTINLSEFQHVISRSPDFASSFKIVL

First: COc1ccc(C2Nc3ccccc3C(=O)N2Cc2ccccc2)cc1COc1cccc(C(F)(F)F)c1 (centres undefined)
Second: O=c1c2ccccc2nc2sc(NCc3ccc(Cc4ccccc4)cc3)nn12
The “activity change, negative = inhibition” value of the first is lower: 1.96% for the first, 2.75% for the second.

Going from `COc1cc(Nc2nc(-c3ccncc3)nc3ccccc23)ccc1Cl` to `CC(C)(C)OC(=O)N1CCN(c2ccc(NCc3cnc(-c4ccc(C#N)cc4)o3)cc2)CC1`, the “activity change, negative = inhibition” value falls from 4.16% to -0.444%.
